# This is one part of a sample in which the strongest signals are shown more often than they occur.
# What was measured:
# Experiment in all cases: glycan array binding signal (z-score within array); higher = stronger binding
# Settings in all cases: glycan notation: IUPAC condensed, linker removed
# [1] = test system: Fuc(a1-2)Gal(b1-3)GalNAc(b1-3)Gal
# Summary of the method: (§1)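 Glycan array binding is given as a within-array Z-score, which can be read as non-binding when negative. The arrays, 3228 of them, came from the Consortium for Functional Glycomics database and were retained only where the protein sequence was available. Z-scores were averaged across arrays of the same protein sequence at different concentrations or buffers and across linkers.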
# [2] = test system: Fuc(a1-2)Gal(b1-3)GlcNAc(b1-2)Man(a1-3)[Fuc(a1-2)Gal(b1-3)GlcNAc(b1-2)Man(a1-6)]Man(b1-4)GlcNAc(b1-4)GlcNAc
# Summary of the method: as §1
# [3] = test system: Fuc(a1-2)Gal(b1-4)GlcNAc(b1-2)Man(a1-3)[Fuc(a1-2)Gal(b1-4)GlcNAc(b1-2)Man(a1-6)]Man(b1-4)GlcNAc(b1-4)[Fuc(a1-6)]GlcNAc
# Summary of the method: as §1
# [4] = test system: Fuc(a1-2)Gal(b1-3)GlcNAc6S
# Summary of the method: as §1
# [5] = test system: Fuc(a1-2)Gal(b1-4)GlcNAc(b1-3)Gal(b1-4)GlcNAc(b1-2)Man(a1-3)[Fuc(a1-2)Gal(b1-4)GlcNAc(b1-3)Gal(b1-4)GlcNAc(b1-2)Man(a1-6)]Man(b1-4)GlcNAc(b1-4)GlcNAc
# Summary of the method: as §1
# Fuc(a1-2)Gal(b1-3)GalNAc = test system: Fuc(a1-2)Gal(b1-3)GalNAc
# Summary of the method: as §1
# [6] = test system: Fuc(a1-2)Gal(b1-3)GlcNAc(b1-2)Man(a1-3)[Fuc(a1-2)Gal(b1-3)GlcNAc(b1-2)Man(a1-6)]Man(b1-4)GlcNAc(b1-4)[Fuc(a1-6)]GlcNAc
# Summary of the method: as §1
# Fuc(a1-2)Gal(b1-4)Glc6S = test system: Fuc(a1-2)Gal(b1-4)Glc6S
# Summary of the method: as §1
# [7] = test system: Fuc(a1-2)Gal(b1-4)GlcNAc(b1-3)GalNAc
# Summary of the method: as §1
# [8] = test system: Fuc(a1-2)Gal(b1-3)GlcNAc(b1-3)[Fuc(a1-2)Gal(b1-3)GlcNAc(b1-6)]GalNAc
# Summary of the method: as §1
# [9] = test system: Fuc(a1-2)Gal(b1-3)[Fuc(a1-4)]GlcNAc(b1-2)Man(a1-3)[Fuc(a1-2)Gal(b1-3)[Fuc(a1-4)]GlcNAc(b1-2)Man(a1-6)]Man(b1-4)GlcNAc(b1-4)[Fuc(a1-6)]GlcNAc(b1-4)[Fuc(a1-6)]GlcNAc
# Summary of the method: as §1
# [10] = test system: Fuc(a1-2)Gal(b1-3)GlcNAc(b1-3)[Fuc(a1-3)[Gal(b1-4)]GlcNAc(b1-6)]Gal(b1-4)Glc
# Summary of the method: as §1
# [11] = test system: Fuc(a1-2)Gal(b1-3)[Fuc(a1-4)]GlcNAc(b1-2)Man(a1-3)[Fuc(a1-2)Gal(b1-3)[Fuc(a1-4)]GlcNAc(b1-2)Man(a1-6)]Man(b1-4)GlcNAc(b1-4)GlcNAc
# Summary of the method: as §1
# [12] = test system: Fuc(a1-2)Gal(b1-3)GlcNAc(b1-3)[Gal(b1-4)GlcNAc(b1-6)]Gal(b1-4)Glc
# Summary of the method: as §1
# [13] = test system: Fuc(a1-2)Gal(b1-3)[Fuc(a1-4)]GlcNAc
# Summary of the method: as §1
# [14] = test system: Fuc(a1-2)Gal(b1-4)GlcNAc(b1-2)[Fuc(a1-2)Gal(b1-4)GlcNAc(b1-4)]Man(a1-3)[Fuc(a1-2)Gal(b1-4)GlcNAc(b1-2)Man(a1-6)]Man(b1-4)GlcNAc(b1-4)GlcNAc
# Summary of the method: as §1
# Fuc(a1-2)Gal(b1-3)GlcNAc = test system: Fuc(a1-2)Gal(b1-3)GlcNAc
# Summary of the method: as §1
# [15] = test system: Fuc(a1-2)Gal(b1-4)GlcNAc(b1-3)Gal(b1-4)GlcNAc(b1-3)Gal(b1-4)GlcNAc
# Summary of the method: as §1
# [16] = test system: Fuc(a1-2)Gal(b1-4)GlcNAc(b1-3)Gal(b1-4)GlcNAc
# Summary of the method: as §1
substance,measurement,setting,value
AgI/IIC123-GFP (Streptococcus mutans),glycan array binding signal (z-score),[1],-0.278
same,glycan array binding signal (z-score),[2],-0.189
same,glycan array binding signal (z-score),[3],-0.573
LcI (Legionella pneumophila),glycan array binding signal (z-score),[1],4.24
same,glycan array binding signal (z-score),[4],1.6
same,glycan array binding signal (z-score),[3],0.257
same,glycan array binding signal (z-score),[5],3.4
"SiiE (Salmonella typhimurium), A0A0H3NVH0",glycan array binding signal (z-score),Fuc(a1-2)Gal(b1-3)GalNAc,-1.18
same,glycan array binding signal (z-score),[6],2.35
same,glycan array binding signal (z-score),Fuc(a1-2)Gal(b1-4)Glc6S,3.24
same,glycan array binding signal (z-score),[7],-0.206
Epa22,glycan array binding signal (z-score),[8],-0.12
same,glycan array binding signal (z-score),[9],0.488
"SpGH101 (Streptococcus pneumoniae), Q8DR60",glycan array binding signal (z-score),[10],-0.216
same,glycan array binding signal (z-score),[11],0.018
AgI/II Vhelical-GFP (Streptococcus mutans),glycan array binding signal (z-score),[12],-0.296
same,glycan array binding signal (z-score),[13],-0.149
same,glycan array binding signal (z-score),[14],-0.246
"Wza (Escherichia coli), P0A930",glycan array binding signal (z-score),Fuc(a1-2)Gal(b1-3)GlcNAc,0.769
same,glycan array binding signal (z-score),[14],0.441
Actinohivin (Actinomycete K97),glycan array binding signal (z-score),[9],0.06
"GspB (Streptococcus gordonii), Q939N5",glycan array binding signal (z-score),[15],0
"BambL (Burhholderia ambifaria), Q0B4G1",glycan array binding signal (z-score),[15],3.79
same,glycan array binding signal (z-score),[16],3.14
same,glycan array binding signal (z-score),[7],-0.033
